PubChem BioAssay AID504444 (National Center for Advancing Translational Sciences (NCATS), 2011)
Among all 360,000 compounds or so, about 7,500 (2.1%) were called active. Another 20% or so got no clear call; they are omitted. Calls follow the shape of the dose curve; as a rule, active = well fitted inhibition curve with a large enough effect; inconclusive = small, poorly fitted or top-dose-only effect, or effect the other way; inactive = flat fitted curve, though single readings scatter. Shown is part of a subset that was picked to be rich in actives.

Assay: Nrf2 qHTS screen for inhibitors; also: nearly all actives have a fitted effect of over 60% in size
Conditions: A549 ARE-Fluc reporter, luciferase luminescence, 18-24 h; series mostly up to 46 µM; activity change, negative = inhibition: at the top concentration
Description: NIH Molecular Libraries Probe Production Network [MLPCN]
NIH Chemical Genomics Center [NCGC]
Assay Provider: Shyam Biswal, Johns Hopkins University
Nrf2 is a transcription factor that maintains cellular redox homoestasis and protects cells from xenobiotics. Nrf2 binds to the antioxidant response element (ARE) to induce gene expression of a broad spectrum of genes that encode for antioxidants. […] Finding a small molecule that act as an inhibitor of Nrf2 function would represent a novel therapeutic target that could lead to improvement in survival of patients undergoing chemo- and/or radio- therapy.
This is the Nrf2 activity measured in the luminescent read.
1. Shibata, T., et al., Genetic Alteration of Keap1 Confers Constitutive Nrf2 Activation and Resistance to Chemotherapy in Gallbladder Cancer. Gastroenterology, 2008.
2. Sjoblom, T., et al., The consensus coding sequences of human breast and colorectal cancers. Science, 2006. 314(5797): p. 268-74.
NCGC Assay Protocol Summary:
A concentration-response assay was performed with A549 ARE_Fluc cells which are suspended in 5% FBS OPTI-MEM. Five uL were dispensed into 1536-well white TC-treated plate using the Kalypsys dispenser to achieve a density of 5000 cells/well in all columns except column 1. The plate is incubated at 37deg C at 5% CO2 for 2 hours before 23 nL of compounds are added with the Kalypsys pin tool equipped with a 1,536-pin array containing 10-nL slotted pins (FP1S10, 0.457-mm diameter, 50.8 mm long; V&P Scientific). The control compounds Budesonide and Staurosporine are both added at a concentration of 2mM and Budesonide is also added as a 1:10 titration, starting at 200uM, to achieve dose-response. After an 18-24 hour incubation at 37deg C at 5% CO2, 5ul of medium is added to column 1. Afterwards 1ul of 5x of CellTiter-Fluor (Promega) is added to every well. The plate is then incubated at 37deg C at 5% CO2 for 30 minutes before they are read on the ViewLux (Perkin Elmer) for a fluorescent read Ex=405(10)/Em=525(10) for a 3 second exposure, 2x binning, and high gain. Then 3 uL of 3x BugLite is dispensed into all wells and the plate is incubated at ambient room temperature for 15 minutes. Afterwards another ViewLux read is performed using the clear filter to get a luminescent read with the settings of 40 second exposure, 2x binning, and high gain. Cytotoxicity is assessed through the first fluorescent read and then biochemical activity against Nrf2 is measured in the luminescent read.
% is scaled to controls: 0 for no effect and ±100 for the full control effect; potency is read from the fitted curve at half-maximal effect.

Compound	Potency	activity change, negative = inhibition
Cc1nc2ccccc2c(C(=O)O)c1-c1ccccn1		0.203% (inactive)
O=C(Nc1cccc(S(=O)(=O)Nc2ccc(Cl)cc2)c1)c1ccc2c(c1)OCCO2	10.3 µM (active)	
CN(CC(=O)Nc1ccc(OC(F)F)cc1)S(=O)(=O)/C=C/c1ccccc1		-13.5% (inactive)
Oc1ccccc1N1CCN(c2ncnc3sc(-c4ccccc4)cc23)CC1		-16.1% (inactive)
COc1ccc2sc(-c3ccc(N(C)C)cc3)c(-c3ccc4cc[nH]c4c3)c2c1		11% (inactive)
Cc1nn(-c2ccccc2)c(C)c1NC(=O)CCl		-1.19% (inactive)
CC1CCN(S(=O)(=O)c2ccc(NC(=O)C3CC(=O)N(c4ccccc4)C3)cc2)CC1 (centres undefined)	6.51 µM (active)	
COc1ccc(CC(=O)Nc2nc(-c3ccc(F)c(F)c3)cs2)cc1OC	1.84 µM (active)	
Cc1cccc(NC(=O)c2cccnc2Cl)n1		4.02% (inactive)
CCOC(=O)c1cnc(-n2nc(C)cc2C)nc1NNc1cc(C)nc(-c2ccccc2)n1	4.11 µM (active)	
Cc1nnc(N2CCC(C(=O)Nc3ccc(F)cc3)CC2)c2nn(-c3ccc(Cl)cc3)c(C)c12		-15.4% (inactive)
Cc1ccc2nc(/C(C#N)=C/c3ccccc3F)[nH]c2c1		16.3% (inactive)
Cn1nc(-c2ccccc2)c(CSc2cccc(Cl)c2)c1Cl		-17.6% (inactive)
CCCN(c1ccc(C(C)C)cc1)S(=O)(=O)c1c(C)[nH]c(=O)[nH]c1=O	5.8 µM (active)	
O=C(Nc1cccc(Cl)c1N1CCOCC1)c1cccnc1		-6.75% (inactive)
N#CC(C#N)=CN=c1ccn(Cc2ccc(Cl)cc2Cl)cc1	1.84 µM (active)	
CCOc1ccc(N2C(=O)CC(N(CCc3ccc(OC)c(OC)c3)C(=S)Nc3ccccc3)C2=O)cc1 (centres undefined)	23.1 µM (active)	
COC(=O)c1ccc(C2CC(=O)Nc3cc(OC)c(OC)cc32)cc1 (centres undefined)		-22.5% (inactive)
Cc1cccc(N2CCN(C(=O)c3oc(=O)c4ccccc4c3-c3ccccc3)CC2)c1C		-3.23% (inactive)
Clc1ccc(CSc2nncn3c2cc2occc23)cc1		-25.8% (inactive)
O=C(CSc1nc2ccccc2[nH]1)Nc1nc(-c2ccccc2)c(-c2ccccc2)o1		18.4% (inactive)
COc1ccc(C(=O)Oc2cc(/C=N/NS(=O)(=O)c3ccc(C)cc3)ccc2OC)cc1	16.4 µM (active)	
O=C(O)c1ccccc1C(=O)Nc1nc(-c2ccccc2)cs1		5.28% (inactive)
CCc1cccc(NC(=O)CN(c2ccc(C)c(C)c2)S(=O)(=O)c2ccsc2C(=O)OC)c1		2.91% (inactive)
CCc1ccc(CN(C)C(C)C(=O)Nc2ccc(S(=O)(=O)N3CCCC3)cc2)cc1 (centres undefined)		-9.67% (inactive)

Compound	Potency	activity change, negative = inhibition
O=c1[nH]c(N2CCN(Cc3ccc4c(c3)OCO4)CC2)nc2c1CCCC2		-8.11% (inactive)
COc1cc(/C=C/C(=O)OCC(=O)N2CCOCC2)ccc1OCC#N		9.99% (inactive)
CNC(=O)N1c2ccccc2C=Cc2ccccc21		2.79% (inactive)
CN1CCN(S(=O)(=O)c2ccc(N3CCN(c4ccccc4O)CC3)c([N+](=O)[O-])c2)CC1	14.6 µM (active)	
Cc1ccc2ccc3c(c2n1)NS(=O)(=O)c1ccccc1-3	20.6 µM (active)	
N#CN1CCC(NS(=O)(=O)c2cccc(F)c2)C1 (centres undefined)		14.3% (inactive)
CCCCOc1ccc(C(=O)N2CC(=O)Nc3ccc(Br)cc3C2c2ccc(F)cc2)cc1 (centres undefined)		-25.1% [at 9.27 µM] (inactive)
Cc1n[nH]c(C)c1S(=O)(=O)N1CCCC(C(=O)NCC2COc3ccccc3O2)C1 (centres undefined)		-12.5% (inactive)
Cc1ccccc1NC(=O)Cn1c(=O)n(CC2CCC(C(=O)NCCc3ccccc3)CC2)c(=O)c2ccccc21 (centres undefined)		5.11% (inactive)
COc1ccccc1CNC(=O)c1ccc(CS(=O)(=O)c2ccccc2)o1		0.412% (inactive)
Cc1cc(Br)ccc1NC(=O)Cn1cnc2sc(C)c(S(=O)(=O)N3CCN(C)CC3)c2c1=O		4.06% [at 9.27 µM] (inactive)
O=C(Nc1ccn(CCCNCc2ccc3[nH]ccc3c2)c(=O)n1)OCc1ccccc1		-1.64% (inactive)
CN(C(=O)c1cccc(NC(=O)C2CCN(C(=O)OC(C)(C)C)CC2)c1)C1CCC1		-22.6% (inactive)
CCN(CC)C(=O)c1sc(NC(=O)c2ccco2)c(C#N)c1C		2.27% (inactive)
CCCOc1ccc(Cc2c(Cl)nc(SC)nc2NC)cc1	2.06 µM (active)	
O=C(NN=Cc1ccccc1O)NN=Cc1ccccc1O		0.438% (inactive)
Cc1cccc(NC(=O)c2cccc(C(F)(F)F)c2)c1		9.33% (inactive)
COc1ccc(C(=O)C[n+]2ccc(C)cc2)cc1		3.08% (inactive)
CCN(C[C@H]1N[C@@](CC)(C(=O)OC)[C@H]2C(=O)N(Cc3ccccc3)C(=O)[C@@H]12)S(=O)(=O)c1ccccc1		16.6% (inactive)
O=C(NCC12CC3CC(CC(C3)C1)C2)c1cc2nc(-c3ccccc3)cc(C(F)(F)F)n2n1		14.3% (inactive)
Cc1ccc(C)n1-c1nnc(N2CCC(C(=O)NCc3ccccc3Cl)CC2)s1		4.84% (inactive)
CSCCC(NC(=O)COc1ccccc1)C(=O)OCc1ccc(Cl)cc1 (centres undefined)		-14.7% (inactive)
CC(C)NC(=O)Nc1cccc2c1O[C@H](CN(C)S(=O)(=O)c1cccs1)[C@@H](C)CN([C@H](C)CO)C2=O		4.9% (inactive)
COc1ccc(-c2ccc3c(c2)[C@@H]2C[C@H](N(C)S(=O)(=O)c4ccccc4)[C@H]([C@H](C)O)C(=O)N2CC3)cc1		-25.2% (inactive)
